# Inconclusive results are not listed. Calls of active or inactive are those of the source. The calls were made as follows, unless noted: active = hit-call score of the fitted dose curve at least 0.9, where 1 is the maximum; inactive = score below 0.9.
# How the values were obtained:
# [1] = ATG_NFI_CIS: Attagene CIS-FACTORIAL HepG2 Assay for human Nuclear Factor I (NFI) (AID 2282989); settings: HepG2 cis-regulatory reporter, NFI response element transcription; actives raise or lower the signal
# Summary of the method: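 Endogenous TF activity in HepG2 cells transiently transfected with cis-element-driven multiplexed reporter units, read 24 h after dosing. Reporter mRNA quantified by RT-PCR, 6-FAM labelling, HpaI digestion and capillary electrophoresis; bidirectional fit versus DMSO.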
# [2] = molecular target: Myc proto-oncogene protein (Homo sapiens) (UniProt P01106); assay: ATG_Myc_CIS: Attagene CIS-FACTORIAL HepG2 Assay for human Myelocytomatosis (Myc) Proto-Oncogene Transcription Factor (AID 2282990); settings: HepG2, Attagene cis-reporter transcription factor activity; actives raise or lower the signal
# Summary of the method: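 Multiplexed cis-reporter transcription in HepG2 cells after 24 h chemical treatment. Reporter mRNA measured by RT-PCR and capillary electrophoresis fluorescence; activity fitted bidirectionally against DMSO control.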
# [3] = ATG_NF_kB_CIS: Attagene CIS-FACTORIAL HepG2 Assay for human Nuclear Factor Kappa B (NF-kB) (AID 2282991); settings: HepG2 Attagene cis-factorial NF-kB reporter mRNA; actives raise or lower the signal
# Summary of the method: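 After 24 h compound incubation, transfected HepG2 cells yield total RNA; reporter cDNA is PCR-amplified, end-labelled with 6-FAM, HpaI-digested and analysed on a genetic analyser. Endogenous factor activity, DMSO-referenced bidirectional fit.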
# [4] = ATG_NRF2_ARE_CIS: Attagene CIS-FACTORIAL HepG2 Assay for human Nuclear Factor Erythroid 2 Related Factor 2 (NFR2) response to Antioxidant Response Elements (ARE) (AID 2282992); settings: HepG2 Attagene ARE/NRF2 reporter, transcription factor activity; actives raise or lower the signal
# Summary of the method: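 Transient MRTU transfection of HepG2; 24 h compound exposure; TriZol RNA, RT with oligo(dT), PCR, 6-FAM primer extension, HpaI cut, CE. Bidirectional fit vs DMSO.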
# [5] = ATG_Oct_MLP_CIS: Attagene CIS-FACTORIAL HepG2 Assay for human Octamer-Binding Transcription Factor (Oct) (AID 2282993); settings: HepG2 Attagene cis-factorial Oct reporter, mRNA; actives raise or lower the signal
# Summary of the method: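 HepG2 cells transiently transfected with cis-element-driven reporter transcription units (endogenous TF activity); 24 h compound exposure. Reporter mRNA quantified by RT-PCR, 6-FAM labelling, HpaI digestion and capillary electrophoresis; bidirectional fit versus DMSO baseline.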
# [6] = molecular target: Cellular tumor antigen p53 (Homo sapiens) (UniProt P04637); assay: ATG_p53_CIS: Attagene CIS-FACTORIAL HepG2 Assay for human p53 Transcription Factor (AID 2282994); settings: HepG2 p53 cis-element reporter, Attagene mRNA; actives raise or lower the signal
# Summary of the method: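 HepG2, transient MRTU transfection (cis promoter elements, endogenous TFs); 24 h dosing; RNA isolation, RT-PCR, 6-FAM primer extension, HpaI digest, CE fluorescence; bidirectional fit vs DMSO.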
# [7] = molecular target: human Peroxisome Proliferator-activated Receptor alpha (PPARa), PPARA (gene 5465) (UniProt Q07869); assay: ATG_PPARa_TRANS: Attagene TRANS-FACTORIAL HepG2 Assay for human Peroxisome Proliferator-activated Receptor alpha (PPARa) (AID 2283001; active = hit-call score of the fitted dose curve at least 0.9, where 1 is the maximum)
# Summary of the method: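 HepG2 cells transiently transfected with multiplexed GAL4-UAS reporter units and chimeric NR-Gal4 constructs were dosed for 24 h. Reporter mRNA was measured by RT-PCR with fluorescent labelling and capillary electrophoresis; gain of signal fitted against DMSO.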
# [8] = molecular target: human Peroxisome Proliferator-activated Receptor delta (PPARd), PPARD (gene 5467) (UniProt Q03181); assay: ATG_PPARd_TRANS: Attagene TRANS-FACTORIAL HepG2 Assay for human Peroxisome Proliferator-activated Receptor delta (PPARd) (AID 2283002; active = hit-call score of the fitted dose curve at least 0.9, where 1 is the maximum)
# Summary of the method: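 Multiplexed trans-activation format: HepG2 liver cells expressing exogenous NR-Gal4 chimeras and GAL4-UAS reporters were exposed for 24 h. Reporter mRNA was detected by RT-PCR with capillary electrophoresis fluorescence; activity fitted as gain of signal relative to DMSO.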
# [9] = molecular target: Peroxisome proliferator-activated receptor gamma (Homo sapiens) (UniProt P37231); assay: ATG_PPARg_TRANS: Attagene TRANS-FACTORIAL HepG2 Assay for human Peroxisome Proliferator-activated Receptor-gamma (PPARg) (AID 2283007; active = hit-call score of the fitted dose curve at least 0.9, where 1 is the maximum)
# Summary of the method: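 Liver-derived HepG2 cells expressing an exogenous NR-Gal4 chimera alongside GAL4-UAS reporter genes; 24 h exposure. Fluorescence of reporter RT-PCR products, separated by capillary electrophoresis, gives mRNA induction relative to DMSO.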
# [10] = molecular target: Retinoic acid receptor alpha (Homo sapiens) (UniProt P10276); assay: ATG_RARa_TRANS: Attagene TRANS-FACTORIAL HepG2 Assay for human Retinoic Acid Receptor alpha (RARa) (AID 2283005; active = hit-call score of the fitted dose curve at least 0.9, where 1 is the maximum)
# Summary of the method: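 HepG2 cells transiently transfected with multiple reporter units expressing chimeric RARα-GAL4 fusion, with GAL4-UAS-driven reporters. After 24 h compound exposure, reporter mRNA induction quantified by RT-PCR and capillary electrophoresis with fluorescent labeling; gain-of-signal fitted relative to DMSO control.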
# [11] = molecular target: Nuclear receptor subfamily 1 group I member 2 (Homo sapiens) (UniProt O75469); assay: ATG_PXR_TRANS: Attagene TRANS-FACTORIAL HepG2 Assay for human Pregnane X Receptor (PXR) (AID 2283008; active = hit-call score of the fitted dose curve at least 0.9, where 1 is the maximum)
# Summary of the method: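 Read-out is fluorescence of labelled reporter cDNA fragments separated by capillary electrophoresis after RT-PCR and HpaI digestion. Source: HepG2 cells carrying PXR-GAL4/UAS reporter constructs, treated 24 h; activity fitted upward relative to DMSO.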
# [12] = molecular target: human Retinoic Acid Receptor beta (RARb), RARB (gene 5915) (UniProt P10826); assay: ATG_RARb_TRANS: Attagene TRANS-FACTORIAL HepG2 Assay for human Retinoic Acid Receptor beta (AID 2283004; active = hit-call score of the fitted dose curve at least 0.9, where 1 is the maximum)
# Summary of the method: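 HepG2 cells transiently transfected with multiplexed GAL4-UAS reporter units expressing chimeric NR–Gal4 fusions; 24 h compound exposure. Reporter mRNA quantified by RT-PCR, 6-FAM labelling, HpaI digestion and capillary electrophoresis; gain-of-signal fitted against DMSO baseline.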
# [13] = molecular target: human Retinoic Acid Receptor gamma (RARg), RARG (gene 5916) (UniProt P13631); assay: ATG_RARg_TRANS: Attagene TRANS-FACTORIAL HepG2 Assay for human Retinoic Acid Receptor gamma (RARg) (AID 2283009; active = hit-call score of the fitted dose curve at least 0.9, where 1 is the maximum)
# Summary of the method: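 HepG2 cells transiently transfected with multiplexed reporter units expressing chimeric RARg-GAL4 and GAL4-UAS-driven reporters; 24 h compound exposure. Reporter mRNA quantified by RT-PCR with fluorescent labelling and capillary electrophoresis; gain-of-signal fitted relative to DMSO baseline.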
# [14] = molecular target: human RAR-related Orphan Receptor beta (RORb), RORB (gene 6096) (UniProt Q92753); assay: ATG_RORb_TRANS: Attagene TRANS-FACTORIAL HepG2 Assay for human RAR-related Orphan Receptor beta (RORb) (AID 2283010; active = hit-call score of the fitted dose curve at least 0.9, where 1 is the maximum)
# Summary of the method: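 HepG2 cells were transiently transfected with multiplexed GAL4-UAS reporter units expressing chimeric nuclear receptor–GAL4 proteins, then dosed for 24 h. Reporter mRNA was quantified by RT-PCR with fluorescent labelling and capillary electrophoresis; gain of signal was fitted relative to DMSO.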
# Chain of human Peroxisome Proliferator-activated Receptor delta (PPARd), PPARD (gene 5467) (Q03181 whole entry, looked up, the tested form may be a part): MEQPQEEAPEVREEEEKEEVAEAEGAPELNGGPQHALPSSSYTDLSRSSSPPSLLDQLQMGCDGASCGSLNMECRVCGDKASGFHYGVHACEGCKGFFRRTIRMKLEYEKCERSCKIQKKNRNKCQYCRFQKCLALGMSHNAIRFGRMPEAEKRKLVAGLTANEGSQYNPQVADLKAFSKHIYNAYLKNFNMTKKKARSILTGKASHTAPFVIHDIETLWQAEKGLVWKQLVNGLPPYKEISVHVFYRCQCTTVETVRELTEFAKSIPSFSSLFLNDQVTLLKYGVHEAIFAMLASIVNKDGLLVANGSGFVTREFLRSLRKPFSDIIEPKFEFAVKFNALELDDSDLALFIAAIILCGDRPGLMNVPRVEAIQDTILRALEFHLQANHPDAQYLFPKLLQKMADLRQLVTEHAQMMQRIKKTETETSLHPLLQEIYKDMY
# Chain of Myc proto-oncogene protein (Homo sapiens) (P01106 whole entry, looked up): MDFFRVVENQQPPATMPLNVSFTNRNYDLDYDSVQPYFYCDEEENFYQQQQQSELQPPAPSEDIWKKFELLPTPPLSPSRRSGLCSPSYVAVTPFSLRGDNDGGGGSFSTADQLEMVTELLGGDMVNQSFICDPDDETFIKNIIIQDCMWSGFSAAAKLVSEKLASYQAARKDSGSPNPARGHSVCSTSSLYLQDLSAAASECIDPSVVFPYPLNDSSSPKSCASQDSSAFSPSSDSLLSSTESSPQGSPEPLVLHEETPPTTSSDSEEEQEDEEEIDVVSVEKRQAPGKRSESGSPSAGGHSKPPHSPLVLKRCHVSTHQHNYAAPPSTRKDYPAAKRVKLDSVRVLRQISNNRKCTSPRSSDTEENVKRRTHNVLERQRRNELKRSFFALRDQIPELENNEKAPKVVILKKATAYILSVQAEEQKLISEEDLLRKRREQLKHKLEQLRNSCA
# Chain of Peroxisome proliferator-activated receptor gamma (Homo sapiens) (P37231 whole entry, looked up, the tested form may be a part): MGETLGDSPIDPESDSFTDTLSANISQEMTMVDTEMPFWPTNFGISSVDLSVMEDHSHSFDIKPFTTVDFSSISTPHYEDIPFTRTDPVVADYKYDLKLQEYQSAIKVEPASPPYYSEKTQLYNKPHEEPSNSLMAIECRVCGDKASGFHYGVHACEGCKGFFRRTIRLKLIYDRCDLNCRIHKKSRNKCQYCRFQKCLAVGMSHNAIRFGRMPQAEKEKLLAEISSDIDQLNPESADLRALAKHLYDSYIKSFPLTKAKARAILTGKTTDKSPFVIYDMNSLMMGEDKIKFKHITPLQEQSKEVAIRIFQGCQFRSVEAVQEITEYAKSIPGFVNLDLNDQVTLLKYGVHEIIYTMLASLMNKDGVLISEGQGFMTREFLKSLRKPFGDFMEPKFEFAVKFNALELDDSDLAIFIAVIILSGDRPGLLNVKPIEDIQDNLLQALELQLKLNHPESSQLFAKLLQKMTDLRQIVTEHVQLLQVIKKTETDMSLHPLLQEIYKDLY
# Chain of Nuclear receptor subfamily 1 group I member 2 (Homo sapiens) (O75469 whole entry, looked up, the tested form may be a part): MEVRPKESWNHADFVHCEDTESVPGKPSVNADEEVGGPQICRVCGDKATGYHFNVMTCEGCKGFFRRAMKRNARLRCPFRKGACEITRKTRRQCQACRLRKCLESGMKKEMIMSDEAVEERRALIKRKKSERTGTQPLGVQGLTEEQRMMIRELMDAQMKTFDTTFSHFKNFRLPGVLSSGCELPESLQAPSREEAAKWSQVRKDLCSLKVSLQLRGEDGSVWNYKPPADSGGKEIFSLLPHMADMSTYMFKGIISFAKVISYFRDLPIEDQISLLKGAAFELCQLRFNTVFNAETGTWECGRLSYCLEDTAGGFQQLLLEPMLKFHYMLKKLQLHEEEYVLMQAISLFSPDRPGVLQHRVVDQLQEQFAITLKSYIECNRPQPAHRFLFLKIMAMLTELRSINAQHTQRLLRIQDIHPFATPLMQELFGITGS
# Chain of human Retinoic Acid Receptor gamma (RARg), RARG (gene 5916) (P13631 whole entry, looked up, the tested form may be a part): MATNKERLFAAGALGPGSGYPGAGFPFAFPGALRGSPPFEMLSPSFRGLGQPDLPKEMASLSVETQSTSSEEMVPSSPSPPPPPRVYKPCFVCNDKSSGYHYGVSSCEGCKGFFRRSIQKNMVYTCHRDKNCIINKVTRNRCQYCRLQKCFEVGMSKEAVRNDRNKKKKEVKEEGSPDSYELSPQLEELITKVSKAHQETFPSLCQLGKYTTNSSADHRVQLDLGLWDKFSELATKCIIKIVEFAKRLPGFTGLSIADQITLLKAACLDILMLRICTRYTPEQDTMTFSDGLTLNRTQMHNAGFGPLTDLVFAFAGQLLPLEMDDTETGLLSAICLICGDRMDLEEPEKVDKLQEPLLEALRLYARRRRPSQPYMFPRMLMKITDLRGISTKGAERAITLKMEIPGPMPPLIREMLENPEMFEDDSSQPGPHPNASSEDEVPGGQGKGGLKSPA
# Chain of human Peroxisome Proliferator-activated Receptor alpha (PPARa), PPARA (gene 5465) (Q07869 whole entry, looked up, the tested form may be a part): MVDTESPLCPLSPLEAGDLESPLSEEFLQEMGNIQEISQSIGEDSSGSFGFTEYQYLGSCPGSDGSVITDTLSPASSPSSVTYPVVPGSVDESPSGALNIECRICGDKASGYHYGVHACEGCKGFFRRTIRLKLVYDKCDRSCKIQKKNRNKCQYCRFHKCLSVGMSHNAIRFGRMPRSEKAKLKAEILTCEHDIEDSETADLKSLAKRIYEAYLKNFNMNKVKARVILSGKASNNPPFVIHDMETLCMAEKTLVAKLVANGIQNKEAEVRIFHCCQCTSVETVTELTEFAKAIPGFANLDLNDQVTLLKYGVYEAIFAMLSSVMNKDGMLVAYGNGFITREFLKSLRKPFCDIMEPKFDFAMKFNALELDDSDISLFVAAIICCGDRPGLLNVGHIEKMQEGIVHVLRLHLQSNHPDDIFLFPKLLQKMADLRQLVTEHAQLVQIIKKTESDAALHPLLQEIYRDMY
# Chain of Retinoic acid receptor alpha (Homo sapiens) (P10276 whole entry, looked up, the tested form may be a part): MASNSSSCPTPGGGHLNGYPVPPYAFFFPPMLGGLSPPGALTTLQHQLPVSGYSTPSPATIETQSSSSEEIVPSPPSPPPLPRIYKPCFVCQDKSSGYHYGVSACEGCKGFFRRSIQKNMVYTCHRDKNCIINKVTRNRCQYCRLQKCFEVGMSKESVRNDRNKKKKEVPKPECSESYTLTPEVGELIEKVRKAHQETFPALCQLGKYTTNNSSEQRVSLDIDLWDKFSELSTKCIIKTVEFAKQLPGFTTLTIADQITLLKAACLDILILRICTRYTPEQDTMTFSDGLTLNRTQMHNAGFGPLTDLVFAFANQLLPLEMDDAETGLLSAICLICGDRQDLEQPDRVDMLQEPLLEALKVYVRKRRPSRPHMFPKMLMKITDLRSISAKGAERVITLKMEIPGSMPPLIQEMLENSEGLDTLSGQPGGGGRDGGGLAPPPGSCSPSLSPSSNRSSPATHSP
# Chain of Cellular tumor antigen p53 (Homo sapiens) (P04637 whole entry, looked up): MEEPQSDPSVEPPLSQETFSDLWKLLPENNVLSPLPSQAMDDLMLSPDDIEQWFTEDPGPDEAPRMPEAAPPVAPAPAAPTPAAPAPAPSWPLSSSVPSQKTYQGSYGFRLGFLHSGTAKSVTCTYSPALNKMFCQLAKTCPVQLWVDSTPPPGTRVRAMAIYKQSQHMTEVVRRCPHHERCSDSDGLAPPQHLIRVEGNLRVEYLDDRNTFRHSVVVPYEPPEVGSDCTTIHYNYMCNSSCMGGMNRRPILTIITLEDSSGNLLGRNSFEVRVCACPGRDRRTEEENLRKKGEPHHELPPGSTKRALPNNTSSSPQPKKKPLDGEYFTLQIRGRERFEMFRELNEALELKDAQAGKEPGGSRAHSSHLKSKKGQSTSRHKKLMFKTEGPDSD
# Chain of human Retinoic Acid Receptor beta (RARb), RARB (gene 5915) (P10826 whole entry, looked up, the tested form may be a part): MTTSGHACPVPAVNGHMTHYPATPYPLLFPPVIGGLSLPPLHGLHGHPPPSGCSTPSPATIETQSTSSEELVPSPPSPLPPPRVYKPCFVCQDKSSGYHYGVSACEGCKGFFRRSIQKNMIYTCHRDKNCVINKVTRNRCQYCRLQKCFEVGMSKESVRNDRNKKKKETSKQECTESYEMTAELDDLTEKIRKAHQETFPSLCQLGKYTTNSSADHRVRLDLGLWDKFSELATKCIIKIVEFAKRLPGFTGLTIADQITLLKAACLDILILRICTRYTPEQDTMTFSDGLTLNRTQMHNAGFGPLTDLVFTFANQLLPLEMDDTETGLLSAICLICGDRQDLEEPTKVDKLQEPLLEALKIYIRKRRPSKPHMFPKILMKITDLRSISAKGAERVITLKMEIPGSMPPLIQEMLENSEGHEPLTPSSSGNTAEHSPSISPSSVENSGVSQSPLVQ
# Chain of human RAR-related Orphan Receptor beta (RORb), RORB (gene 6096) (Q92753 whole entry, looked up, the tested form may be a part): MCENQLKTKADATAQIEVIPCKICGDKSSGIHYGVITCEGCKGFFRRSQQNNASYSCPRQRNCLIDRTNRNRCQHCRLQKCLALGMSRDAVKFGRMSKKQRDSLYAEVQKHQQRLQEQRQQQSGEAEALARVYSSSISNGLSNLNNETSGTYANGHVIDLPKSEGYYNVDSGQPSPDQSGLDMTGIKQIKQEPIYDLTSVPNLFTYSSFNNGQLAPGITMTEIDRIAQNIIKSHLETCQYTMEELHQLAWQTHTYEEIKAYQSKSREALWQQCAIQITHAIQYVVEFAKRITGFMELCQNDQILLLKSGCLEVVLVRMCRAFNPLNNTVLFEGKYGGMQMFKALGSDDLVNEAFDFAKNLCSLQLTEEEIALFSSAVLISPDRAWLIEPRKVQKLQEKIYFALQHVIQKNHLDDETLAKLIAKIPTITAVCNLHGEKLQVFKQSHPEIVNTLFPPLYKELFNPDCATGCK
Structure (SMILES),outcome [1],outcome [2],outcome [3],outcome [4],outcome [5],outcome [6],outcome [7],outcome [8],outcome [9],outcome [10],AC50 [11],outcome [12],outcome [11],outcome [13],AC50 [4],AC50 [9],AC50 [1],AC50 [3],outcome [14]
CC(Oc1cc(Cl)ccc1Cl)C(=O)O (centres undefined),inactive,inactive,inactive,inactive,inactive,inactive,inactive,inactive,inactive,,,,,,,,,,
C/C=C(\C)C(=O)OCCc1ccccc1,inactive,inactive,inactive,inactive,inactive,inactive,inactive,inactive,inactive,inactive,25.1 µM (active),,,,,,,,
CC(=O)O[C@H]1C[C@@H]2CC[C@@]1(C)C2(C)C,inactive,inactive,inactive,inactive,inactive,inactive,inactive,,inactive,inactive,,inactive,inactive,inactive,,,,,
CN1C(=O)c2ccccc2C1=O,inactive,inactive,inactive,inactive,inactive,inactive,inactive,inactive,,,,,,inactive,,,,,
CCCCC(CC)COC(=O)c1ccc(O)cc1 (centres undefined),inactive,inactive,inactive,inactive,inactive,inactive,inactive,inactive,,inactive,20.7 µM (active),,,,,,,,
CCCCCCCCSCCO,inactive,inactive,inactive,,inactive,inactive,inactive,inactive,,,,,inactive,,186 µM (active),33.8 µM (active),,,
CCOC(=O)[C@@H](C)Oc1ccc(Oc2nc3ccc(Cl)cc3o2)cc1,inactive,inactive,inactive,,inactive,inactive,inactive,inactive,,,,,inactive,,39.9 µM (active),39.2 µM (active),,,
NCC1CCCC(CN)C1 (centres undefined),inactive,inactive,inactive,inactive,inactive,inactive,inactive,inactive,inactive,,,,inactive,,,,,,
CCCCCCCCc1ccc(S(=O)(=O)O)cc1,,inactive,,,inactive,inactive,inactive,,,inactive,,inactive,,inactive,99.5 µM (active),23.6 µM (active),185 µM (active),130 µM (active),inactive
Nc1c(Cl)cc(Cl)cc1[N+](=O)[O-],inactive,inactive,inactive,,inactive,inactive,inactive,inactive,,,16.5 µM (active),,,inactive,41.5 µM (active),,,,
CCCCCCCCCCCCS(=O)(=O)Cl,inactive,inactive,inactive,inactive,inactive,inactive,inactive,inactive,,inactive,,,,inactive,,25 µM (active),,,

# From PubChem BioAssay (EPA / NIEHS)
